Compound activity from PubChem BioAssay.
Hits are enriched below; roughly 0.63% of the tested compounds scored in any of these assays.
HIF activator – HIF pathway transcriptional activation; activation, % at 7.5 µM (by protocol); actives 0.32% (n = 300,000); AID 1910; U2OS HRE-luciferase reporter, luminescence; normalized: DMSO 0%, desferrioxamine 100%;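 active = mean activation of at least 10% of the iron chelator positive control signal, with at least half of replicates also reaching 10%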
NTR1 agonist – NTR1 (human) agonism | activation, % at 20 µM | NTR1-U2OS beta-arrestin-GFP spot imaging, agonist mode | actives 0.17% (n = 330,000) | P30989;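 active = activation at or above 40% of the spot to cytoplasm intensity ratio, with at least 20 cells analyzed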;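 also: 0% = DMSO without peptide and 100% = 100 nM NTR1 peptide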
Target sequence (P30989 whole entry, looked up): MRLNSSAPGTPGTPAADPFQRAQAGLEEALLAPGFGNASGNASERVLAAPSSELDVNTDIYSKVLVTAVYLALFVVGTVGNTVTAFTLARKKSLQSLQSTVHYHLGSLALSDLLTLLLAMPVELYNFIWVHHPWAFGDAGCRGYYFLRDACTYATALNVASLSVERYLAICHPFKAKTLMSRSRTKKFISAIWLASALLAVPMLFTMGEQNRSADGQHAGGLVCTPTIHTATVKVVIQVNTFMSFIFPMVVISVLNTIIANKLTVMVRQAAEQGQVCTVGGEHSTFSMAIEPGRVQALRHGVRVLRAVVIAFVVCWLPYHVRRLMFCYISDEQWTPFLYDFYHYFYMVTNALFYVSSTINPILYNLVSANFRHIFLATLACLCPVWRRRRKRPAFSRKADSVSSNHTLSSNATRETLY
Platelet DG rel – modulates dense granule release in human platelets; human platelet-rich plasma, SFLLRN dense granule ATP release, luminescence; inhibition, %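 (compounds screened at 7.5 µM in platelet-rich plasma)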; actives 0.22% (n = 300,000);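 active = mean replicate score, as percent of positive control, at or above 50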
NTR1 ag conf – confirmation of agonists of human NTR1; shares compounds with NTR1 agonist; NTR1-U2OS beta-arrestin-GFP translocation imaging; activation, % at 20 µM; actives 38% (n = 480);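 active = mean activation at 20 µM of at least 40%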;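 also: 0% = DMSO without peptide and 100% = 100 nM NTR1 peptide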
The depositor's hits bear a star; · = no result given.

SMILES	HIF activator	NTR1 agonist	Platelet DG rel	NTR1 ag conf
CCOC(=O)c1ccc(NC(=O)c2ccc(C)c(S(=O)(=O)N3CCOCC3)c2)cc1	1	52*	-2	70*
COc1ccc(CNC(=S)N/N=C/c2ccc(OC)c(OC)c2)cc1	1	0	9	·
Cc1cc(N2CCOCC2)ccc1/C=C\[N+](=O)[O-]	2	40*	5	77*
FC(F)(F)c1cccc(N2CCN(c3ccc4nnc(-c5ccccc5)n4n3)CC2)c1	0	58*	-12	10
COc1ccc(Cn2c(SCc3cc(C)ccc3C)nc3cc(OC)c(OC)cc3c2=N)cc1	-3	48*	3	30
CCOc1ccc(N2C(=O)/C(=C/c3ccccc3)N=C2SC)cc1	2	14	-10	·
Nc1ccc2oc(-c3cccs3)nc2c1	3	3	-3	·
CCCC(C)C(=O)NCc1ccccc1OC (stereo not given)	0	3	1	·
COc1ccccc1-c1cn[nH]c1-c1ccc(OCc2ccccc2)cc1O	0	57*	-3	1
CCCNC(=O)Cn1c(=O)oc2cc(S(=O)(=O)N3CC(C)CC(C)C3)ccc21 (stereo not given)	-1	-1	-11	·
COc1ccc(Cn2c(SCc3ccc(C)cc3)nc3cc(OC)c(OC)cc3c2=N)cc1Cl	-7	54*	0	64*
CCN(CC)S(=O)(=O)c1ccc(N2CCCC2)c(NC(=O)Cc2cc(OC)c(OC)c(OC)c2)c1	0	1	-1	·
CCCCc1cc(-c2n[nH]c(=S)o2)c2ccccc2n1	0	-2	6	·
COc1ccc(Cn2nnnc2C(C(C)C)N(Cc2ccco2)Cc2cccs2)cc1 (stereo not given)	0	4	4	·
CCNC(=O)NC1(C(=O)N2CCC(Cc3ccccc3)CC2)CCCCC1	-53	2	-11	·
COc1cccc(/C=N/NC(=O)N/N=C/c2cccc(OC)c2O)c1O	3	2	15	·
COC(=O)c1ccc2c(c1)C(C)(C)C(/C=C/c1ccccc1O)=[N+]2C	-3	50*	19	51*
COc1ccc(/C=N/NC(=O)/C(=C/c2ccccc2)CCO)cc1	1	1	-1	·
Cc1cc(C)nc(SCc2ccc(C(=O)N/N=C/c3cccc(O)c3O)cc2)n1	6	2	1	·
Cn1nc(-c2ccccc2)c(C(=O)NC(C(=O)O)c2ccccc2)c1Cl (stereo not given)	0	2	0	·
CCOC(=O)c1cc(-c2ccc(/C=C3/C(=O)N(c4ccc(C(=O)O)cc4)N=C3C)o2)ccc1Cl	1	56*	5	47*
C[C@]12CCC(O)CC1CCC1C2CC[C@]2(C)C(c3cc(C(F)(F)F)n[nH]3)CCC12 (stereo not given in full)	-13	74*	2	30
CCCCNc1c(-c2cccc(-c3cc(C(C)=O)cs3)c2)nc2ccc(C)cn12	-3	41*	1	22
COc1cc(C(=O)N/N=C/c2ccc(OC(=O)c3cccc(C)c3)cc2)ccc1O	-1	52*	1	15
CCOC(=O)C1CCN(c2ncnc3c2cnn3-c2ccc(OC)cc2)CC1	·	4	·	·
SMILES	HIF activator	NTR1 agonist	Platelet DG rel	NTR1 ag conf
O=C(NCc1ccc2c(c1)OCO2)C1CCC(CNS(=O)(=O)c2cccc3nsnc23)CC1 (stereo not given)	0	4	26	·
COc1cccc(Cn2nc3c4cc(F)ccc4n(Cc4ccc(F)cc4)cc-3c2=O)c1	0	0	·	·
CC1CCN(S(=O)(=O)c2ccc3c(c2)N(CC(=O)NCCCOC(C)C)C(=O)CS3)CC1	0	0	-8	·
CCC(C)c1ccc(NC(=O)C2CC3CCC2C3)cc1 (stereo not given)	3	1	4	·
COc1ccc(NC(=O)CSc2nnc(Cn3cnc4ccccc43)n2C)cc1	-1	-1	5	·
COc1cc2c3nnc(-c4ccc(F)cc4)c-3cn(Cc3ccc(C)cc3)c2cc1OC	0	112*	13	96*
Clc1ccc(-c2nnc(Sc3nc4ccccc4o3)c3ccccc23)cc1	0	7	-1	·
COc1cc2[nH]c(=O)n(CCC(=O)N3CCN(c4cc(Cl)ccc4C)CC3)c(=O)c2cc1OC	0	10	-2	·
COc1ccc(S(=O)(=O)NCC(c2cccnc2)N2CCN(C)CC2)cc1OC (stereo not given)	0	-1	-5	·
CCOC(=O)CNc1ncc([N+](=O)[O-])cc1C#N	0	0	-3	·
CC1=NOC(=O)/C1=C\c1ccc(-c2cc(Cl)ccc2Cl)o1	0	44*	4	65*
O=C1NC[C@@H](Cc2cccc3ccccc23)N(CCCCC2CCCCC2)C1=O	0	41*	12	-2
CCCCn1c(N)c(-c2nc3ccccc3s2)c2c([N+](=O)[O-])nn(C)c(=O)c21	0	61*	-4	5
Fc1ccc(-c2noc(C3CCN(Cc4cccnc4)CC3)n2)cc1	1	-1	·	·
COc1ccc(-c2cn[nH]c2-c2ccc(OCc3ccccc3)cc2O)cc1	1	30	11	·
COc1cccc(/C=N/NC(=O)CSc2ccccc2C)c1OC	0	2	-2	·
COc1cc(/C=N/NC(=O)c2ccc(N)cc2)ccc1OC(=O)c1cccc(C)c1	1	11	-8	·
Cc1ccccc1C(=O)N1CCc2cc(-c3csc(NC(=O)CN4CCCC4)n3)ccc21	2	54*	-8	4
Cc1cc(C)c(NC(=O)CN2C(=O)NC3(CCCCC3)C2=O)c(C)c1	0	1	-13	·
O=C(NCCc1c[nH]c2ccccc12)OCCCCOC(=O)NCCc1c[nH]c2ccccc12	0	67*	-1	17
CCCCc1nnc(NC(=O)CSc2nc(=O)cc(N)n2-c2cccc(C)c2)s1	0	-1	10	·
O=C(C1=C[C@@H](C2CCCCC2)C[C@@H](OCCCCO)O1)N1CCN(Cc2ccccc2)CC1	0	6	2	·
N=c1c(-c2nc3ccccc3[nH]2)cc(C(=O)c2cccs2)nn1-c1ccccc1	0	52*	1	-1
O=[N+]([O-])c1ccc(N2CCOCC2)cc1O	0	0	-2	·
Cc1ccc2nsnc2c1NC(=O)c1ccc2c(c1)OCCO2	0	1	-7	·
COCCCn1c(SCc2ccccc2)nc2cc(OC)c(OC)cc2c1=N	0	19	-5	·
CCOC(=O)C(NC(=O)c1ccccc1)(N1CCOCC1)C(F)(F)F (stereo not given)	1	3	0	·
Cc1ccc(N2C(=O)[C@@H]3C(c4cccnc4)=NO[C@@H]3C2=O)cc1	-1	-1	-13	·
S=C1NC2=C(CCC/C2=C\c2ccccc2)C(c2ccccc2)N1 (stereo not given)	0	0	-11	·
CN(C)Cc1c(C(=O)N/N=C/c2ccncc2)nnn1-c1nonc1N	1	-2	-7	·
